# Not all results are given here.
# aSyn 5UTR act: Activators via SNCA 5'UTR binding, MLPCN | AID 1814, 2009 | 7.1% of 300,000 active | activity score, % (tested at 7.5 µM), hits read low | alpha-synuclein 5'UTR reporter, activators screen; in the data active = activity score below about -60%
# Numbers without * were called inactive.
SMILES,aSyn 5UTR act
COc1ccc(OCc2cc(C(=O)N(C)C(C)c3ccon3)no2)c(Cl)c1 (stereo unspecified),-115*
CCCCC(=O)NC(c1ccccc1)c1ccc2cccnc2c1O (stereo unspecified),68
CC(=O)Nc1cccc(-c2csc(Nc3ccc(C)cn3)n2)c1,-66*
Cc1cccc(C(=O)NC(=O)Nc2c(C)cc(C)nc2C)c1,-147*
C=CCn1cccc(C(=O)Nc2ccc(OC)cc2)c1=O,-97*
COC(=O)c1ccc(C(=O)OC)c(NC(=O)Nc2ccc3c(c2)OCO3)c1,-124*
CCOc1ccccc1-n1c(CN2CCN(C(=O)c3ccco3)CC2)nc2ccccc2c1=O,111
O=C(Nc1ccc2c(c1)oc1ccccc12)C1CC1,-138*
CC#CC(=O)N1CCC(n2nccc2NC(=O)c2ccc3c(c2)OCO3)CC1,-83*
Oc1ccc(/C=N/Nc2cccc(Cl)n2)c(O)c1,-244*
O=C(/C=C/c1ccccc1)Nc1ccc(Cl)cn1,-95*
Cc1ccc(C)c(NC(=O)COC(=O)c2cccc3c2C(=O)c2ccccc2C3=O)c1,55
O=C(CNC(=O)c1cn2ccccc2n1)Nc1ccc(F)c(F)c1,-209*
COc1cccc(OC)c1OCCCOc1cccc2cccnc12,-106*
Cc1cccnc1NC(=O)Nc1ccc(Cl)cc1,-84*
O=C(Nc1ccc2oc(-c3ccccc3)nc2c1)c1cccs1,-295*
N/C(=N\OC(=O)COc1cc(Cl)c(Cl)cc1Cl)c1ccncc1,-174*
Cc1ccc(C(=O)c2nc3c(n2O)CCCC3)cc1,-86*
Cn1ccc(C(=O)Oc2ccc(C(=O)Nc3ccc(F)cc3F)cc2)n1,-122*
O=C(/C=C/c1ccc(OCCCF)cc1)Nc1ccnc(-c2cccnc2)n1,-121*
Nc1c(C(=O)NCC2CCCO2)c2nc3ccccc3nc2n1-c1ccccc1 (stereo unspecified),61
Cc1c(OCC(=O)NCc2cccnc2)ccc2c3c(c(=O)oc12)CCC3,-71*
CCC(=O)Nc1c(C(=O)Nc2cccc(OC)c2)oc2ccccc12,-123*
CCCC(C)C(=O)Nc1ccc2c(c1)OCCO2 (stereo unspecified),-77*
CCOC(=O)c1ccc(NC(=S)NC(=O)c2nn(CC)cc2Br)cc1,-66*
SMILES,aSyn 5UTR act
COc1ccc(NC(=S)NCCCCCC(=O)C[N+](=O)[O-])cc1,-82*
COc1ccc(-n2c(C)cc(C(=O)NC3CCCCC3)c2C)cc1,-156*
COc1ccc(C2=NN3C(C2)c2ccccc2OC32C(=O)N(C)c3ccccc32)cc1 (stereo unspecified),-131*
O=C(CNS(=O)(=O)c1ccccc1)OCC(=O)c1ccc(OC(=O)c2ccccc2)cc1,-67*
Cc1cccc2nc(=S)n(C(=O)c3ccco3)n12,-221*
CS(=O)(=O)N1CCN(c2nc3ccc(Cl)cc3s2)CC1,-99*
COc1cc(/C=C(\C#N)c2nc3ccccc3[nH]2)cc(OC)c1O,-99*
CC1CCCN(c2ccc(C(=O)NCc3cccs3)cn2)C1 (stereo unspecified),-85*
CCSc1nnc(NC(=O)c2ccc(Br)s2)s1,-89*
Cc1ccc2[nH]cc(/C=C/c3cc[n+](C)cc3)c2c1,65
c1ccc(COc2ccc(OCCCNC3CCCC3)cc2)cc1,-70*
CCC(=O)Nc1cccc(NC(=S)NC(=O)c2cccc(C)c2)c1,-172*
O=C(N/N=C/c1cccs1)c1n[nH]c2c1CCCC2,82
N=c1oc2ccccc2cc1C(=O)Nc1ccc(F)cc1,-154*
O=C(N/N=C1\CCc2ccccc21)c1ccccc1Cl,-129*
O=C(NN1CCCCC1)c1cccc(COc2ccc(Cl)cc2)c1,-167*
CCCCCCCn1c2c(c(=N)c3c1CCC3)CCCC2,83
COc1ccc2c(c1)C1=NN(/C(C)=C/C(C)=O)C(c3cccc(F)c3)C1CC2 (stereo unspecified),-64*
CC(/C=N/NC(=O)c1cc(-c2ccncc2)nc2ccccc12)=C\c1ccco1,86
O=C(COc1ncnc2ccccc12)c1ccc(Cl)cc1,-204*
O=C(c1ccc2c3n(nc2c1)-c1ccc(Cl)cc1CO3)N1CCCCC1,-138*
Cc1cc(NC(=O)c2ccccc2)sc1C,-142*
COc1ccc(C2CC(C)(c3ccc(OC)cc3)Nc3ccccc3N2)cc1 (stereo unspecified),-192*
COc1nc(C)ccc1-c1noc(-c2ccco2)n1,-124*
C=CCN1c2ccccc2[C@]23C[C@@H](C(=O)OC)N(C(=O)c4cc(C)oc4C)C2=NC(C(=O)OC)=C(C(=O)OC)[C@H]13,-62*
SMILES,aSyn 5UTR act
Nc1ccc2nn(-c3ccc(F)cc3)nc2c1,-108*
Cc1ccc(NC(=O)CS(=O)c2ccccc2N)c(C)c1 (stereo unspecified),-96*
CC1(c2ccncc2)Nc2ccccc2-c2nc3ccccc3n21 (stereo unspecified),-66*
Cc1ccc(C(=O)Nc2ccc(Cl)cc2C(F)(F)F)c(Cl)c1,-101*
COc1cc(OC)cc(C(=O)O/N=C(\N)c2ccccn2)c1,-130*
O=C(/C=C\c1ccco1)c1ccc(NC(=O)c2ccco2)cc1,-143*
COc1nc(C)nc2c1sc1nc3c(cc12)COC(C)(C)C3,-145*
OC1(c2ccc(Cl)cc2)CCN(Cc2cn[nH]c2-c2ccccc2)CC1,70
Cc1cc(NC(=O)C(=O)c2cn(C)c3ccccc23)no1,-72*
